From PubChem BioAssay (Tox21)
Inconclusive results are not listed. Where a call stands in place of a potency, no number is given. Activity calls are given as the source filed them. Calls follow the shape of the dose curve; as a rule, active = well fitted cell-killing curve with a large enough effect in the repeat runs; inconclusive = weak or mixed curves; inactive = no such curve, though single readings can be large or run the other way.

Test: qHTS assay to identify small molecule agonists of the peroxisome proliferator-activated receptor delta (PPARd) signaling pathway - cell viability counter screen (AID 743211); also: nearly all actives have a fitted effect of over 55% in size
Conditions: PPARd-bla HEK293H viability, CellTiter-Glo luminescence, 17 h; series mostly up to 62.6 µM
Summary of the method: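 PPARd-bla HEK293H cells (3000/well) were pre-incubated 5 h at 37 C, then exposed to compound for 17 h at 37 C. After 2 h with LiveBLAzer substrate, CellTiter-Glo was added to the same wells; luminescence read after 30 min at room temperature.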

Compound	Potency
Oc1ccc2ccccc2c1	inactive
OCC#CCO	inactive
C=C(C)C(=O)OCCCCCC	inactive
Cc1cc(NS(=O)(=O)c2ccc(N)cc2)no1	inactive
CN(C)c1cccc(O)c1	inactive
C/C=C(C)/C=C/C=C(C)C	inactive
CS(=O)(=O)Nc1ccc([N+](=O)[O-])cc1Oc1ccccc1	inactive
CC(C)n1c(/C=C/[C@@H](O)C[C@@H](O)CC(=O)O)c(-c2ccc(F)cc2)c2ccccc21	inactive
CCCCCCC(C)(C)S	inactive
CC(=O)CCc1ccccc1	inactive
CCCCCCCCCC(=O)O	inactive
CC(=O)Nc1ccc(C(=O)O)cc1	inactive
OC[C@@H](O)[C@H](O)[C@H](O)[C@@H](O)CO	inactive
CN(CCOc1ccc(CC2SC(=O)NC2=O)cc1)c1ccccn1 (stereo not given)	inactive
CC(C)NCC(O)COc1cccc2ccccc12 (stereo not given)	inactive
